# Source: article PMC4552634, “A New Set of Chemical Starting Points with Plasmodium falciparum Transmission-Blocking Potential for Antimalarial Drug Discovery” (PLoS ONE, 2015)
# Screen size: about 13,000 compounds; about 3,200 (25%) showed an effect of 50% or more. The list shows a part of the results.
# Test system: P. falciparum stage V gametocytes
# Parameters: BacTiter-Glo ATP luminescence viability of purified stage V gametocytes in 384-well plates, per cent inhibition versus DMSO
# Settings: 48 h, 5 µM; inhibitor
row,SMILES,% Inhibition [%]
1,N#Cc1ccc(-c2ccc(C(=O)NCCCCN3CCC(c4ccc5c(c4OCc4ccccn4)CCCC5)CC3)cc2)cc1 [TCMDC-138737],66.39
2,CN(C)c1cccc(NC(=O)N[C@H]2N=C(c3ccccc3)c3ccccc3N(CC(=O)N3CCCC3)C2=O)c1 [TCMDC-131987],37.26
3,O=C(/C=C/c1ccc(F)cc1)NC1CCC(CCN2CCc3ccc(-n4cccn4)cc3CC2)CC1 (stereo not drawn) [TCMDC-140323],-53.18
4,Cc1onc(-c2ccccc2Cl)c1C(=O)Nc1cc(Cl)c(Cl)cc1Cl [TCMDC-123514],9.365
5,CCc1ccc(NC(=O)c2ccc(CN3CCCN(Cc4cccc(C)c4)CC3)cc2)cc1 [TCMDC-136440],-10.99
6,COc1cc(F)c2ncc(Cl)c(CCN3CCC(NCc4ccc5c(n4)NC(=O)CS5)CC3)c2c1 [TCMDC-134318],94.95
7,CNC(=O)c1cnc(Nc2ccc(OCC(O)CN(C)C)cc2)nc1Nc1cccc(Br)c1 (stereo not drawn) [TCMDC-141388],25.03
8,CCNc1cc(C)nc(Nc2ccc(NC(=O)Cc3ccc(OC)cc3)cc2)n1 [TCMDC-124983],15.74
9,Cc1ccccc1C1CCN(C2CCC(NC(=O)c3ccc(-c4ccccc4F)o3)CC2)CC1 (stereo not drawn) [TCMDC-134110],121.1
10,Cc1cnc2cc3c(cc2c1N1CCN(C)CC1)NCC3 [TCMDC-140363],-97.35
11,CC(=O)Nc1ncc(C(=O)Nc2cccc(-c3ccc(-c4nc5c(C)cccc5[nH]4)cc3)c2)s1 [TCMDC-136913],10.82
12,CNCC(C)(C)c1nc(-c2ccc(Cl)c(O)c2)c(-c2ccncc2)[nH]1 [TCMDC-140762],-81.65
13,Cn1c(NC(=O)C2CCCN(C(=O)c3ccc(O)c(-c4ccc(Cl)c(Cl)c4)c3)C2)nc2ccccc21 (stereo not shown) [TCMDC-140896],30.61
14,O=[N+]([O-])c1ccc(N2CCCN(C(=S)Nc3ccc(F)cc3Br)CC2)nc1 [TCMDC-124054],81.59
15,O=C(Nc1ccc(Cl)cc1)c1ccc(S(=O)(=O)NCC2CCN(CC3CCCCC3)CC2)cc1 [TCMDC-132808],84.19
16,Cc1cccc2nc(-c3ccc(-c4ccc(C(=O)NCCN5CCCC5)cc4)cc3)[nH]c12 [TCMDC-132320],6.886
17,O=C(NC1CCC(N2CCC(c3nc4ccccc4s3)CC2)CC1)c1cc2ccccc2[nH]1 (stereo not drawn) [TCMDC-132780],-77.63
18,CN1CCC(NCc2ccc(-c3ccc(Cl)cc3)cc2)CC1 [TCMDC-141355],54.41
19,CN(CCN)Cc1cccc(-c2cccc(-c3nc4ccc(C(F)(F)F)cc4[nH]3)c2)c1 [TCMDC-132818],68
20,OCCc1ccc(Nc2nccc(-c3nnc4ccccn34)n2)cc1 [TCMDC-138924],-13.1
21,O=C(Cn1c(CCc2cccc(F)c2F)nc(=O)c2ccccc21)N(Cc1ccc(-c2ccc(C(F)(F)F)cc2)cc1)C1CCN(C2CCSCC2)CC1 [TCMDC-136609],103.4
22,CCCCCCc1cnc2nc(N)nc(N)c2c1C [TCMDC-138065],8.256

row,SMILES,% Inhibition [%]
1,CCN(CC)CCCCCNc1c2ccc(Cl)cc2nc2ccc(OC)cc12 [TCMDC-137514],94.78
2,O=C(Nc1ccc(Cl)cn1)c1sc2ccccc2c1O [TCMDC-124520],-11.35
3,Fc1ccc2[nH]c(-c3cccc(-c4ccc(CNCC5CCCO5)cc4)c3)nc2c1.O=C(O)C(F)(F)F (stereo not drawn) [TCMDC-133105],-0.6383
4,Cc1c(Cl)cccc1NC(=S)NN=Cc1ccccn1 [TCMDC-125487],106.6
5,CN(C)CCCOc1ccccc1CN1CC[C@H](NC(=O)c2ccc(Cl)c(Cl)c2)C1 [TCMDC-140310],-1.9
6,N#Cc1ccc(NC(=NCCc2c[nH]c3ccccc23)Nc2ccc(-c3ccccc3)cc2)c(O)c1 [TCMDC-140211],-66.19
7,O=C(Nc1ccc(-c2ccccc2)cc1)Nc1cccc(Cn2ncc(N3CCNCC3)c(Cl)c2=O)c1 [TCMDC-141920],-37.77
8,Cc1noc(-c2cccs2)c1C(=O)NCCc1cccc(Cl)c1 [TCMDC-124801],0.8455
9,COc1ccc(C=CC(=O)Nc2ccc(N3CCCC3)cc2)cc1 [TCMDC-125750],-68.82
10,COc1ccc2ncc(F)c(CCN3CC(O)C(CNCc4ccc5c(n4)NC(=O)CS5)C3)c2c1 (stereo not shown) [TCMDC-136187],16.49
11,COc1ccc(C(=O)CCC(=O)N(Cc2ccc(-c3ccc(CNCCc4ccccc4)cn3)cc2)C(C)CN(C)C)cc1F (stereo not shown) [TCMDC-141554],109.3
12,CNCc1ccc(CN(C)c2nc(N)c3cc(OC)c(OC)cc3n2)cc1 [TCMDC-131896],48.14
13,COc1cc(C(F)(F)F)c2cc(CNCCCNc3nc4ccccc4[nH]3)[nH]c2c1 [TCMDC-140014],33.56
14,CC(=O)Nc1sc(C)c(C)c1CN1CCc2ccccc2C1 [TCMDC-124498],-41.39
15,O=C(NC1CCN(Cc2ccccc2)C1)c1ccc(Nc2ccc(Br)cc2)nc1 (stereo not shown) [TCMDC-133798],-17.8
16,COc1ccc2ccccc2c1CON1C(N)=NC(N)=NC1(C)C [TCMDC-131789],14.14
17,CCCCCCN1CCC(NCc2cccc([N+](=O)[O-])c2)CC1 [TCMDC-141205],32.34
18,NC(N)=NC(=O)Nc1cc(Cl)c(Cl)c(C(F)(F)F)c1 [TCMDC-137511],-11.78
19,CCN(CC)CCCNc1cc[n+]([O-])c2cc3ccccc3cc12 [TCMDC-124146],-26.87
20,O=C(NCC1CCCCC1)c1cc(=O)c2ccccc2o1 [TCMDC-123621],8.117
21,O=c1cc(NC[C@H]2CCC[C@@H]2NCc2cc(Br)cc(Br)c2)[nH]c2ccccc12 [TCMDC-139655],-0.8474
